Screening results from PubChem BioAssay.
D1 PAM = Potentiators of Human D1 Dopamine Receptor: qHTS; D(1A) dopamine receptor (Homo sapiens), P21728; potentiation, % at 10 µM; AID 504651, 2011; 360,000 compounds, 0.036% hits; HEK293 TREx D1 cells, calcium flux, dopamine EC20 potentiation; in the data active means potentiation above about 30%
Target sequence (P21728 whole entry, looked up): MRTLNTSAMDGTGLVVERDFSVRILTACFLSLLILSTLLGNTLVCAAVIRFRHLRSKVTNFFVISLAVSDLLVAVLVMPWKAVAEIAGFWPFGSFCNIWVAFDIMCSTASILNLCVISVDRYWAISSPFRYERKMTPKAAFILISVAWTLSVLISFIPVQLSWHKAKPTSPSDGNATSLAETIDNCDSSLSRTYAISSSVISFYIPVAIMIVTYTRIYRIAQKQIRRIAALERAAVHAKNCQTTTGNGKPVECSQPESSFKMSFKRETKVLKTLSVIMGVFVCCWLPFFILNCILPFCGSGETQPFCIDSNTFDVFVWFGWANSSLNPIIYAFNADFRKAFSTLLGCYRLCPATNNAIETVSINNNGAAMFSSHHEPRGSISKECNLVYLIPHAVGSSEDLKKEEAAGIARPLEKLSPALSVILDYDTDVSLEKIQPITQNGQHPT
D1 antag = Antagonist of Human D 1 Dopamine Receptor: qHTS; HEK293 TREx D1 cells, calcium flux, dopamine EC80; hits give low values; activity change, negative = inhibition, % at 10 µM; 360,000 compounds, 3.2% hits; in the data active means activity change below about -30%
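Tetracycline-induced HEK293 Trex D1 cells, force-coupled to calcium, dye-loaded; compounds added and read 180 s, then EC80 dopamine added and calcium flux tracked kinetically another 180 s.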
TRHR ag = qHTS for Small Molecule Agonists and Allosteric Enhancers of Human TRH Receptor: Primary Screen for Agonists | TRHR cells, calcium flux fluo-8, FDSS agonist mode | activation, % at 2 µM | 360,000 compounds, 0.18% hits | AID 493084, 2011
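TRHR-expressing cells, plated overnight in medium with 10% serum, were loaded with fluo-8 calcium dye at room temperature. After a 10 s baseline, library compound was pin-added and calcium release was recorded kinetically (ex 480/em 530) as agonist response.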
TRHR enhancer = qHTS for Small Molecule Agonists and Allosteric Enhancers of Human TRH Receptor: Primary Screen for Enhancers. Thyrotropin-releasing hormone receptor (Homo sapiens), P34981. TRHR cells, fluo-8 calcium fluorescence, EC20 TRH enhancement. enhancement, % at 2 µM. 360,000 compounds, 0.66% hits. AID 493056, 2011; in the data active means enhancement above about 30%
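Enhancer read-out: after compound pinning and an initial kinetic agonist-mode read, an EC20 of TRH (10 nM final) was injected and fluo-8 calcium signal (Ex 480/Em 530) followed at 1 s/cycle for 100 cycles in TRHR-expressing cells.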
D1 ag = Allosteric Agonists of the Human D1 Dopamine Receptor: qHTS | D(1A) dopamine receptor (Homo sapiens), P21728 | HEK293 T-REx D1 cells, calcium flux, agonist mode | activation, % at 2 µM | 360,000 compounds, 1% hits | AID 504660, 2011
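Tetracycline-induced HEK293 TREx D1 cells, force-coupled to calcium signalling, were dye-loaded with a no-wash calcium kit. Compound was pin-added after a 10 s baseline. Fluorescence was read kinetically at 1 cycle/s for 180 s, with calcium rises flagged as agonism.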
Of the large screens only hits and unclear results are named; the others gave an inactive call; ! = not confirmed by another sample. Hits are enriched below; roughly 4.6% of the tested compounds scored in any of these assays. Unless noted, no stated cut-off is given here; in the data, active means activation above about 30%; inactive means the rest.

COc1ccccc1NC(=O)CNC(=O)Cn1c(C)cc2ccccc2c1=O	D1 antag -65.4
O=C(CCc1ccc(S(=O)(=O)N2CCOCC2)cc1)OCc1nc2ccccc2s1	D1 ag 33
COc1ccc(/C=C/C(=O)N2c3ccccc3Sc3ccc(C(F)(F)F)cc32)cc1	D1 antag -39.9, TRHR enhancer 33.5
COc1ccc(C(C)=O)cc1CSc1nc(NCCc2ccccc2)c2ccccc2n1	none
CC1CCN(c2nc(-c3ccccc3)c(C#N)c(=O)[nH]2)CC1	D1 antag -39
COc1ccc(/C=N/OCC(=O)NC(c2ccccc2)c2ccccc2)c(OC)c1	none
Cc1cc(SCC(=O)NCc2ccccc2Cl)nc(=O)[nH]1	none (no result: D1 antag)
O=C(COC(=O)c1ccc([N+](=O)[O-])s1)Nc1ccc(F)cc1	D1 antag -38
CC(=O)Nc1ccc(NC(=O)c2oc3ccc4c(c3c2C)C(=O)CC(C)(C)O4)cc1	none
COCCNC(=O)c1c(-c2ccccc2)c(-c2ccccc2)nn(C)c1=O	none
O=C(Nc1ccc(Cl)cc1)c1cc2c(-c3ccccc3)nn(-c3ccccc3)c2s1	none
CCOC(=O)CSc1nnc(-c2c[nH]c3ccccc23)n1CC	none (no result: D1 PAM)
COc1ccc(N2CCN(C(=O)Nc3cn(CC(C)C)c(=O)c4ccccc34)CC2)cc1	none
COC1=C/C(=C/c2c(N)n3cc(C)sc3nc2=O)C=CC1=O	D1 ag 30
COc1ccc(N2C(=O)CC(Nc3ccc(C(=O)O)cc3)C2=O)cc1OC (configuration not stated)	none
NC(=O)CC(NC(=O)Cc1ccc(Br)cc1)c1ccc(N2CCCCCCC2)c([N+](=O)[O-])c1 (configuration not stated)	none
COc1ccc(CSc2ccc(S(=O)(=O)N3CCCCC3)cn2)cc1F	D1 antag -41.6
COc1ccc([C@H]2CC(=O)C=C(c3ccc(O)cc3)C2)cc1OC	D1 antag -86
Cc1ccc(C)c(N2CCN(C(=O)C(Cc3ccccc3)n3cccc3)CC2)c1 (configuration not stated)	D1 antag -53 (no result: D1 PAM)
CCc1nc(SCC(=O)Nc2ccccc2C(=O)OC)n[nH]1	none
COc1cccc(/C=C/C(=O)OCC(=O)NCC2CCCO2)c1 (configuration not stated)	none
CCOc1ccc(NC(=O)Nc2cc(-c3ccccc3)sc2C(=O)OC)cc1	none
COc1ccc2[nH]c(C(=O)N3CCNCC3)cc2c1OC	D1 antag -41
CCc1cc2c(=O)n(Cc3ccco3)c(SCC(=O)NC3CCS(=O)(=O)C3)nc2s1 (configuration not stated)	none
Cc1c(/C=N/NC(=O)C(C)(C)Oc2ccc(Cl)cc2)cnn1C	none
ClC1(Cl)CC1CSc1nc2ccccc2[nH]1 (configuration not stated)	D1 antag -34
CCOC(=O)C1CCCN(CCC(=O)Nc2cccc(C)c2)C1 (configuration not stated)	D1 antag -38!
Cc1sc2ncn(CC(=O)Nc3cccc(C(F)(F)F)c3)c(=O)c2c1S(=O)(=O)N1CCC(C)CC1	none
CCCCN(C)C(=O)Cn1cnc2sc(C)c(S(=O)(=O)N3CCC(C)CC3)c2c1=O	none
CCCCN1C(=O)C2Cc3c([nH]c4ccccc34)CN2C1=S (configuration not stated)	D1 antag -33
Cc1ccc(NC(=O)c2nc(S(=O)(=O)Cc3ccc(F)cc3)ncc2Cl)cc1C	D1 antag -37.1
O=C(Nc1ccc(F)cc1)c1ccccc1Oc1ccc(C(F)(F)F)cc1[N+](=O)[O-]	none
CC(C)CCn1c(-c2nonc2N)nc2ccccc21	D1 antag -33
O=C(Cc1nnc(-c2cc3ccccc3[nH]2)o1)Nc1cc(C(F)(F)F)ccc1Cl	none
c1ccc(OCCOc2cccc3cccnc23)cc1	none
O=C(NCc1ccco1)/C(=C\c1ccccc1)NC(=O)c1ccccc1	none (no result: D1 PAM)
CN1Cc2c(N3CCOCC3)nc3sc(C#N)c(N)c3c2CC1(C)C	none
COc1ccccc1NC(=O)N(Cc1cccs1)Cc1cc2cc3c(cc2[nH]c1=O)OCO3	D1 antag -34
Nc1cc(S(=O)(=O)N2CCOCC2)ccc1Oc1cccc(Br)c1	D1 antag -44
Cc1ccc(NC(=O)c2cc(C)nc3c2c(C)nn3-c2cccc(Cl)c2C)c(C)c1	none
CCc1ccc(C(=O)C(C)OC(=O)Cc2n[nH]c(=O)c3ccccc23)cc1 (configuration not stated)	D1 PAM 31
O=C(O)C1CCN(c2ccc(S(=O)(=O)N3CCOCC3)cc2[N+](=O)[O-])CC1	none
Cc1nn(C)c(C(=O)NNC(=O)Nc2cccc(C(F)(F)F)c2)c1Cl	D1 antag -30.4
O=C(NCCc1ccccc1)c1nnc(Cc2cccc(F)c2)o1	D1 ag 37.8
O=C1C=C(c2ccccc2)C(=O)N1Nc1ccccc1	TRHR enhancer 33
CC1(C)CC(=O)C2=C(C1)OC(/N=C/N1CCCC1)=C(C#N)C2c1ccccc1 (configuration not stated)	D1 antag -95
O=C(CN1CCN(C(=O)CCC(=O)N2CCC(c3ccccc3)=N2)CC1)Nc1ccc(F)cc1	D1 antag -41
CCOC(=O)N1CCN(C(=O)c2c[nH]c3ccc(S(=O)(=O)N(C)c4ccccc4C)cc3c2=O)CC1	D1 antag -33.9
Cc1ccccc1NC(=O)CSc1nc(N)c(C#N)c(-c2cccs2)c1C#N	none
O=C(Nc1ccc(F)cc1)Nc1nnc(-c2ccccc2)o1	none
O=C(c1ccc(NS(=O)(=O)c2ccccc2)cc1)N1CCN(Cc2ccc3c(c2)OCO3)CC1	none
O=C(Nc1ccccc1C(=O)O)c1ccc(NC(=O)C2CC2)cc1	none
CCc1c(C)sc2c1CCN(C(=O)Nc1ccccc1Cl)C2c1ccc(OC)cc1 (configuration not stated)	none
Cc1ccc(S(=O)(=O)N2CCOCC2)cc1NC(=O)COC(=O)c1cc(=O)[nH]c2ccccc12	D1 antag -41
C#CCOc1c(Br)cc(C2C(C(=O)OC)=C(C)NC3=C2C(=O)c2ccccc23)cc1OCC (configuration not stated)	none
CCOc1ccc(NC(=O)CC2C(=O)N(c3ccccc3)C(=O)N2Cc2ccc3c(c2)OCO3)cc1 (configuration not stated)	D1 antag -51
OCc1cnc(SCc2cccc(F)c2)n1Cc1ccc(F)cc1	none
